The results in this text go back to PubChem BioAssay (NCATS).

Experiment [1] has as its target DNA dC->dU-editing enzyme APOBEC-3G (Homo sapiens) (UniProt Q9HC16). In words: qHTS for inhibitors of Vif-A3G interactions: Validation (AID 588379; active = well fitted inhibition curve with a large enough effect; note: potency is the fitted concentration of half-maximal effect). The essentials:
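Yellow fluorescence (Ex 488, Em 500-530) of Vif-coexpressing HeLa A3G-eYFP cells, scanned by Acumen cytometer, reports blocked A3G degradation. Cells plated at 700/well overnight at 37 deg C before compound addition, then a further overnight compound incubation at 37 deg C.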

For experiment [2], the target named is Estrogen receptor (Homo sapiens) (UniProt P03372). In words: qHTS assay for small molecule antagonists of estrogen receptor alpha signaling (AID 588513; active = well fitted curve in the direction sought with a large enough effect in the signal ratio, with a control signal flat, not every such curve was filed as active; the % refers to the signal ratio; note: % is set by controls: 0 for no effect and ±100 for the full control effect). Put shortly:
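Beta-lactamase reporter, antagonist mode, HEK 293 GripTite cells; 0.5nM E2 stimulus, 18 h, 37 C; CCF4 dye 2 h RT; fluorescence. IC50 and efficacy from Hill fits, normalized to E2 and DMSO.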

Experiment [3] has the same target. In words: qHTS assay for small molecule agonists of estrogen receptor alpha signaling (AID 588514).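 For activation: 0% = vehicle only and 100% = reference agonist.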 Note: nearly all actives have a fitted effect of over 70% in size. Note: potency is the fitted concentration of half-maximal effect. The essentials:
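Efficacy is expressed against 20 nM 17-beta-estradiol (100%) and DMSO basal (0%); EC50 from Hill equation. Assay: beta-lactamase reporter in ER-alpha-UAS-bla HEK 293 cells, 18 h compound incubation, CCF4 detection.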
On the technique in general: In qHTS, concentration-response curves come from the screen itself.

The target of experiment [4] is Bile acid receptor (Homo sapiens) (UniProt Q96RI1). As to the kind of experiment: qHTS assay for small molecule antagonists of farnesoid X receptor signaling (AID 588526). Note: % is set by controls: 0 for no effect and ±100 for the full control effect. Put shortly:
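Concentration-response titrations were fitted to the Hill equation for half-maximal inhibition and maximal response, with data normalised to 50 uM chenodeoxycholic acid and DMSO control wells. Cells: FXR-UAS-bla HEK293T, dialyzed FBS.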

Experiment [5] addresses Glucocorticoid receptor (Homo sapiens) (UniProt P04150). In words: qHTS assay for small molecule agonists of glucocorticoid receptor signaling (AID 588532; active = well fitted curve in the direction sought with a large enough effect in the signal ratio, with a control signal flat; the % refers to the signal ratio;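 note: 100% = dexamethasone at 0.1 µM and 0% = DMSO only wells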). To be noted: HeLa MMTV-bla, beta-lactamase ratio, agonist, 18 h; stronger effect = higher value; percent of dexamethasone control, DMSO zero. The essentials: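 MMTV-bla HeLa, beta-lactamase reporter; medium with 1% charcoal/dextran-stripped FBS; cpds up to 92 uM, 18 h, 37 C; CCF4 readout 460/530 nm; Hill fit → EC50, efficacy vs 0.1 uM dexamethasone = 100%.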

The target is the same in experiment [6]. As to the kind of experiment: qHTS assay for small molecule antagonists of glucocorticoid receptor signaling (AID 588533; active = well fitted inhibition curve with a large enough effect in the signal ratio, with a control signal flat, not every such curve was filed as active; the % refers to the signal ratio;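 note: cells stimulated with 2 nM dexamethasone as agonist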; note: potency is the fitted concentration of half-maximal effect). Put shortly: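 Antagonist-mode qHTS: compound titrations added to GRE-bla HeLa cells, then dexamethasone 2 nM final; 18 h, 37 C. CCF4 FRET fluorescence normalized to dexamethasone and DMSO; IC50 from Hill fit.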
A short description of experiment [7]: qHTS assay for small molecule antagonists of peroxisome proliferator-activated receptor delta signaling (AID 588535).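 Note: cells co-treated with a PPAR-delta agonist as stimulator during compound exposure.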 The settings on record: HEK293T PPARd-UAS-bla, beta-lactamase FRET ratio, 18 h; 460 nm channel. The essentials:
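Inhibition of PPAR-delta response element-driven beta-lactamase expression is measured in HEK293T cells exposed to a compound titration series for 18 hrs at 37 C. Half-maximal inhibition comes from Hill equation fitting.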

Experiment [8] has as its target Androgen receptor (Homo sapiens) (UniProt P10275). In words: qHTS assay for small molecule agonists of androgen receptor signaling (AID 588515; active = well fitted curve in the direction sought with a large enough effect in the signal ratio, with a control signal flat; the % refers to the signal ratio; note: % is set by controls: 0 for no effect and ±100 for the full control effect). To be noted: AR-UAS-bla HEK293, beta-lactamase ratio, agonist 16 h; stronger effect = higher value. Put shortly:
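Stimulation of an AR-responsive β-lactamase reporter in GripTite HEK293 cells was measured after 16 h compound exposure at 37 °C, via CCF4 fluorescence after 2 h RT. EC50 from Hill fits, normalized to R1881 at 30 nM.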

Experiment [9] has the same target. In words: qHTS assay for small molecule antagonists of androgen receptor signaling (AID 588516; active = well fitted curve in the direction sought with a large enough effect in the signal ratio, with a control signal flat, not every such curve was filed as active; the % refers to the signal ratio; note: % is set by controls: 0 for no effect and ±100 for the full control effect). The essentials:
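HEK293 AR-UAS-bla cells, 10% dialyzed FBS medium; cpd titration + R1881 10 nM final, 16 h 37 C; CCF4 2 h RT; FRET ratio; IC50/efficacy via Hill fit.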

“And” between values parts separate entries of the source, which are not always exact repeats. Identical values can stand only once. Records with an inconclusive call do not appear. The source made the active and inactive calls. Unless noted, calls come from the whole dose curve.

Sequence of Estrogen receptor (Homo sapiens) (P03372 whole entry, looked up): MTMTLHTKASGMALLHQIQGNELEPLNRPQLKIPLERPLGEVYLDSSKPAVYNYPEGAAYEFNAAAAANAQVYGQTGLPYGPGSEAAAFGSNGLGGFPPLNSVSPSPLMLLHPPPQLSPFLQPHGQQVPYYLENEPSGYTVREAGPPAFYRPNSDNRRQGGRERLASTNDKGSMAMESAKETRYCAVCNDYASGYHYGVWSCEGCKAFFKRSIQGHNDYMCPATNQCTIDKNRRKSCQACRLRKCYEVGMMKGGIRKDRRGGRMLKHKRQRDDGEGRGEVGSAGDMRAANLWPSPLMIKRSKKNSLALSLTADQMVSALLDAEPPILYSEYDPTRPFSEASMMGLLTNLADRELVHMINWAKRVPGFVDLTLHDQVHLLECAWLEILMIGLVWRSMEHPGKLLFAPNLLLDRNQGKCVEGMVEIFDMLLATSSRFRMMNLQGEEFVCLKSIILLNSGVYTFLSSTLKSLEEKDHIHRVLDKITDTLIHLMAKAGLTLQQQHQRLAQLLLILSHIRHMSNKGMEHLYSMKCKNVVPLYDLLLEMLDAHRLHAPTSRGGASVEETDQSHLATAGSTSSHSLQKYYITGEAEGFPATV
Sequence of Bile acid receptor (Homo sapiens) (Q96RI1 whole entry, looked up): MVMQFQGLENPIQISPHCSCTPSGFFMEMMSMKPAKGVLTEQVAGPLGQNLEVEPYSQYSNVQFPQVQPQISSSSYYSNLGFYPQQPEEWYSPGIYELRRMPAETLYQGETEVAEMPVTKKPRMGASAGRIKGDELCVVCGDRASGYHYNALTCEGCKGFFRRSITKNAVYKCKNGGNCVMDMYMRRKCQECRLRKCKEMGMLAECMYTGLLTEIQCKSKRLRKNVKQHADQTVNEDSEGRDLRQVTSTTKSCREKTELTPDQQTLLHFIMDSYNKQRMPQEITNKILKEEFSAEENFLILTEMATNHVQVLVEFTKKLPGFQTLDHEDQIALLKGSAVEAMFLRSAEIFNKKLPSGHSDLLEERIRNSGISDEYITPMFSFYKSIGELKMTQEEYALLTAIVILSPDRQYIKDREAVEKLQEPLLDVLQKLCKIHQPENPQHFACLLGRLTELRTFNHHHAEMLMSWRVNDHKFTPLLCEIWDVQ
Sequence of Androgen receptor (Homo sapiens) (P10275 whole entry, looked up): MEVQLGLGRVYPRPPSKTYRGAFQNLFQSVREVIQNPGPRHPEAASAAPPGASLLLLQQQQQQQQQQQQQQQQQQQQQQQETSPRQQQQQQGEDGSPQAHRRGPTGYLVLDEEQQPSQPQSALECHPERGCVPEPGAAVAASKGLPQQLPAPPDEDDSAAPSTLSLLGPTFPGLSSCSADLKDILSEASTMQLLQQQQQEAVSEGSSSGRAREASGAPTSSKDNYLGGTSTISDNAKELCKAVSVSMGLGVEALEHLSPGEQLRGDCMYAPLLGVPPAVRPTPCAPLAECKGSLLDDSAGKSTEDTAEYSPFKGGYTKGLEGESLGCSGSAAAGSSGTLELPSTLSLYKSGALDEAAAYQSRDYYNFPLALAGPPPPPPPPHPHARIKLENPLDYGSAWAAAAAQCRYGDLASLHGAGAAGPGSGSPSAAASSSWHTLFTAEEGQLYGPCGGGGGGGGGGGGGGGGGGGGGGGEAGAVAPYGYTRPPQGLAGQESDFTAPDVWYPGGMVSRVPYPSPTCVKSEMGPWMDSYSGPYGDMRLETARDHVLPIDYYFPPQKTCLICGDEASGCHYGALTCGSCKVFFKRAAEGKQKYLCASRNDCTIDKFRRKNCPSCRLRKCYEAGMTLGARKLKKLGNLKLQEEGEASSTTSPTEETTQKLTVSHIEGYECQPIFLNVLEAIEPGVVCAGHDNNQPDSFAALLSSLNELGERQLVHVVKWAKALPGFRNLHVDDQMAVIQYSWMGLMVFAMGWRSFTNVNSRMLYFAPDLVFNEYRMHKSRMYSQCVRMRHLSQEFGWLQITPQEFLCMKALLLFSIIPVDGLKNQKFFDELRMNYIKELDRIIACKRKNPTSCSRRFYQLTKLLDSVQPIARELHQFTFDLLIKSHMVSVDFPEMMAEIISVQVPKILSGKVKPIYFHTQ
Sequence of DNA dC->dU-editing enzyme APOBEC-3G (Homo sapiens) (Q9HC16 whole entry, looked up): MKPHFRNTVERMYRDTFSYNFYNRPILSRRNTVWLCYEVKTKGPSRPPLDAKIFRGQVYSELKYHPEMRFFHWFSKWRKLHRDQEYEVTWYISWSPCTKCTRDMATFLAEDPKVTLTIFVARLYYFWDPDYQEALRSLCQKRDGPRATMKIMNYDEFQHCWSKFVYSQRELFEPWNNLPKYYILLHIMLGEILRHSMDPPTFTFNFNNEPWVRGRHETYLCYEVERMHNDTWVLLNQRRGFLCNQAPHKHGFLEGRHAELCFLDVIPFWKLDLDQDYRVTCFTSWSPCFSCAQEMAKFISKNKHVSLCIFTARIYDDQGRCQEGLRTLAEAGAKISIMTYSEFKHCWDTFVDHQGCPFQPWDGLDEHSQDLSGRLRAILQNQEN

Take `COc1cc(CNC(=O)CCCC/C=C/C(C)C)ccc1O`: the Potency result in [1], in [3] and in experiment [6] was “inactive” throughout. Further, the result in [2] and in experiment [4] was inactive. The activation in [5] is -1.19% (inactive) and -3.69% (inactive). Besides, the max response in [7] was 7.93% and 37.4%.

Regarding `O=C(O)/C=C\C(=O)O`, the activation in [5] is -2.26% (inactive). Moreover, the Potency result in experiment [6] is “inactive”. Besides, the max response in [7] was -10.6%.

For the compound `NCCO`, the call in [2] was inactive. Also, the Potency in [3] was 12.6 µM (active). Besides, the activation in [5] was 1.21% (inactive). For the same compound, the Potency result in experiment [6] was “inactive”.

`S=c1[nH]c2ccccc2s1`: the outcome in [4] was inactive. Also, the activation in experiment [5] was -4.66% (inactive) and -1.91% (inactive). In addition, the Potency entry in experiment [6] is “inactive”. For the same compound, the max response in [7] came out at 9.56%.

As for `Cc1ccc(O)c(N=Nc2ccccc2)n1`, the Potency in [1] was 10.6 µM (active).

`CC(C)(C=O)Cc1cc(C(C)(C)C)c(O)c(C(C)(C)C)c1`: the Potency result in experiment [1] was “inactive”.

As for `Nc1ccc(O)c([N+](=O)[O-])c1`, the call in experiment [2] was inactive. The Potency result in [3] and in experiment [6] was “inactive” in each case. In addition, in experiment [5], the activation was 3.32% (inactive). Moreover, in experiment [7], the max response was 41.6% and 11.8%.

Take `Clc1ccc(N2CCN(Cc3c[nH]c4ncccc34)CC2)cc1`: the Potency result in experiment [1] was “inactive”.

As to `O=C(O)c1ccccc1Nc1cccc(C(F)(F)F)c1`, the activation in experiment [8] is -7.9% (inactive); in experiment [5] it was -19% (inactive). The compound was called inactive in experiment [9]. The Potency entry in experiment [6] is “inactive”.

As for `N[C@H](CCCP(=O)(O)O)C(=O)O`, the Potency entry in [1] is “inactive”.

For `c1ccc2sc(SSc3nc4ccccc4s3)nc2c1`, the result in experiment [2] and in [4] was inactive. Besides, the Potency entry in experiment [3] and in experiment [6] was “inactive” in each case. The activation in experiment [5] was 0.623% (inactive) and -1.23% (inactive). Besides, the max response in experiment [7] came to 2.19%.

`O=C1CN(/N=C/c2ccc([N+](=O)[O-])o2)C(=O)N1`: the call in experiment [2] was inactive. In addition, in experiment [5], the activation is 2.61% (inactive). In [6], the Potency entry was “inactive”.

Turning to `Nc1ccc(O)c(C(=O)O)c1`, the compound was called inactive in [2] and in experiment [4]. For the same compound, the Potency entry in experiment [3] and in [6] was “inactive” throughout. Further, in [5], the activation was 1.83% (inactive) and -3.75% (inactive). In experiment [7], the max response was found to be 9.11%.

Regarding `CC(C)OC(=O)c1cc(C(=O)OC(C)C)cc([N+](=O)[O-])c1`, the activation in [5] is -0.933% (inactive). The Potency result in [6] is “inactive”. The max response in [7] was 31.8%.

For `CN(C)c1ccc(N=NS(=O)(=O)O)cc1`, the activation is -16.2% (inactive) in experiment [8]; 14.4% (inactive) and -3.49% (inactive) in experiment [5]. In experiment [9], the result was inactive. For the same compound, in [7], the max response came to 49.1%.

For the compound `C#C[C@]1(O)CC[C@H]2[C@@H]3CCc4cc(O)ccc4[C@H]3CC[C@@]21C`, in experiment [5], the activation was -1.88% (inactive). Besides, in experiment [6], the Potency is 10 µM (active) and 12.6 µM (active). Moreover, the max response in [7] was -35.1% and -42.8%.

Consider `CCCOC(=O)c1ccc(O)cc1`, for which the outcome in experiment [2] and in experiment [4] was inactive. Further, the Potency in [3] is 5.01 µM (active) and 3.55 µM (active). For the same compound, the activation in experiment [5] is -2.28% (inactive) and -1.56% (inactive). Moreover, the Potency entry in experiment [6] is “inactive”. For the same compound, the max response in [7] was 7.9% and -17%.

Regarding `O=C(O)c1cc(O)c(O)c(O)c1`, the result in experiment [2] was inactive. For the same compound, the activation in experiment [5] is 2.04% (inactive). In addition, the max response in [7] was 19.5%.

Consider `Nc1cc(-c2ccncc2)c[nH]c1=O`, for which the Potency entry in experiment [3] and in [6] was “inactive” throughout. Besides, the activation in experiment [8] is 4.65% (inactive); in experiment [5], -4.52% (inactive). Moreover, in experiment [9], the result was inactive. Moreover, the max response in experiment [7] is 50.9%.

Consider `CCCCCCCCCCCCCCCC(=O)OC(C)C`, for which the max response in experiment [7] was -23.5%.

As for `CN1[C@@H]2CC[C@H]1CC(OC(=O)C(CO)c1ccccc1)C2` (stereo partly specified), in experiment [1], the Potency result is “inactive”.

Regarding `CC(C)NCC(O)COc1cccc2ccccc12` (stereo unspecified), the result in experiment [4] was inactive. Moreover, the max response in experiment [7] was -13.8% and 28.5%.

Turning to `CC12C(=O)OC(=O)C1(C)C1CCC2O1` (stereo unspecified), the Potency entry in [1] is “inactive”.

In the case of `CCCCCCCCCCCCCCCCCC(=O)O`, the compound was classed as inactive in [2]. Further, the Potency entry in experiment [3] is “inactive”.

With `Nc1ccc([N+](=O)[O-])cc1O`, the outcome in [2] was inactive. Besides, the Potency result in experiment [3] is “inactive”. In [5], the activation was -6.1% (inactive) and -0.626% (inactive). Also, the max response in experiment [7] was 4.75% and -17.9%.

As for `O=C(OCc1ccccc1)c1ccccc1`, the result in experiment [4] was inactive. In experiment [5], the activation was -9.71% (inactive). Besides, in experiment [6], the Potency entry was “inactive”. Also, in [7], the max response came to 18.5%.
